According to PubChem BioAssay AID485364 (National Center for Advancing Translational Sciences (NCATS), 2010):
In all, about 360,000 compounds went through this assay and about 11,000 (3.1%) were called active. Not shown: some 4% with an inconclusive outcome. The call rests on the fitted dose curve; in most records, active means well fitted inhibition curve with a large enough effect; inconclusive means small, poorly fitted or top-dose-only effect; inactive means no such curve, though single readings can be large or run the other way. The list comes from a sample in which actives are over-represented; it also holds similar structures and randomly drawn compounds. Where a call stands in place of a potency, no number is given.

Target: Schistosoma mansoni thioredoxin glutathione reductase (TGR) (UniProt Q962Y6)
Test: qHTS Assay for the Inhibitors of Schistosoma Mansoni Peroxiredoxins; further: nearly all actives have a fitted effect of over 60% in size
Settings: purified TGR, DTNB reduction, TNB absorbance 405 nm; series mostly up to 114 µM
Outline: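 TGR 20 nM + NADPH 100 uM (dispensed conc.), cpd preinc 15 min RT; start with NADPH (500 uM addition) then DTNB (15 mM addition). Kinetic TNB absorbance, 405 nm filter. Four-parameter Hill fit across titration.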
Potency means the concentration at half of the fitted maximal effect.

| Compound | Potency |
| --- | --- |
| CC(=O)c1ccc(NC(=O)CSc2nnc(NC(=O)Nc3ccccc3)s2)cc1 | inactive |
| O=C(CC1Oc2ccccc2NC1=O)NCc1ccc(F)cc1 (stereo not given) | inactive |
| CCOc1ccc2[nH]c(=O)c(CN(Cc3nnnn3Cc3ccccc3)CC3CCCO3)cc2c1 (stereo not given) | inactive |
| O=C(CSc1ccccc1)Nc1ccc(C(=O)Nc2cccc(O)c2)cc1 | inactive |
| COc1ccccc1C(=O)Nc1ccc(OCc2nnc3c4ccccc4c(C)nn23)cc1 | inactive |
| Cn1c(=O)c(Sc2ccc(Cl)cc2)c(O)c2ccccc21 | inactive |
| CCC(C)Nc1oc(-c2ccc(COc3ccc(Cl)cc3)o2)nc1C#N (stereo not given) | inactive |
| Cc1cccc(C2CC(=O)Oc3c2c(=O)n(C)c2ccccc32)c1 (stereo not given) | inactive |
| CCn1cc(C(=O)N(C)Cc2ccccc2)c(=O)c2cc(S(=O)(=O)N3CCCCCC3)ccc21 | inactive |
| O=C(CCl)Nc1ccc(Sc2ccc(NC(=O)CCl)cc2)cc1 | 2.82 µM (active) |
| COC(=O)c1ccc(NC(=O)c2cc(S(=O)(=O)N3CCC(C)CC3)cn2C)cc1 | inactive |
| O=C(Nc1ccccc1N1CCCCC1)c1ccc2nccnc2c1 | 79.4 µM (active) |
| Cc1cc(C(=O)Nc2cccc(C(F)(F)F)c2)c2c(C)nn(-c3cccc(F)c3)c2n1 | inactive |
| O=C(Cn1ncc2c3ccccc3n(Cc3ccccc3)c2c1=O)NCc1ccccn1 | inactive |
| Cc1n[nH]c(=O)c2c(NC(=O)CSc3ccccc3F)oc(C)c12 | inactive |
| C=CCNc1cnn(-c2ccc(C)cc2)c(=O)c1Cl | inactive |
| COc1cccc(C2Nc3cccc4cccc(c34)N2)c1 | 20 µM (active) |
| N#CC1=C(N)Oc2c(sc3ccccc23)C1c1ccco1 (stereo not given) | 31.6 µM (active) |
| O=[N+]([O-])c1ccc(C=Nc2ccc(Cl)cc2Cl)s1 | 25.1 µM (active) |
| CCCCN(CC)C(=O)c1c[nH]c2ccc(S(=O)(=O)Nc3cccc(OC)c3)cc2c1=O | inactive |
| Cc1oc(-c2ccccc2Cl)[n+]([O-])c1C | 31.6 µM (active) |
| COc1cccc(Cn2c(CNS(=O)(=O)c3ccc(Cl)s3)nc3cccnc32)c1 | inactive |
| NS(=O)(=O)c1ccc(CCNC(=O)CCCCCn2c(=O)[nH]c3ccccc3c2=O)cc1 | inactive |
| CC(=O)Nc1cccc(NC(=O)CSc2nccn2Cc2ccc3c(c2)OCO3)c1 | inactive |
| CCOC(=O)c1c(NC(=O)/C=C/c2ccco2)sc(C)c1C | 35.5 µM (active) |

| Compound | Potency |
| --- | --- |
| COc1ccc(/C=C2/SC(=O)N(CCCCCC(=O)Nc3ccccc3C(=O)O)C2=S)cc1 | inactive |
| COc1ccc(C(=O)CSc2nnc(COc3ccccc3)n2Cc2ccco2)cc1 | 39.8 µM (active) |
| O=C(CSc1ccc(-c2ccco2)nn1)Nc1cccc(F)c1 | 10 µM (active) |
| Cc1ccc(Cl)cc1NC(=O)/C(C#N)=C\c1cn(Cc2ccc(F)cc2)c2ccccc12 | inactive |
| COc1cc(OC)c(C2C=C(C(=O)O)Nc3ncnn32)cc1OC (stereo not given) | inactive |
| COc1ccc(CCNC(=O)c2cnc3sc(N4CCCCCC4)nn3c2=O)cc1OC | inactive |
| CC1=C(C)CC(C(=O)NC(C)CCc2ccccc2)C(C(=O)O)C1 (stereo not given) | inactive |
| Cc1ccc(C2=NN(C(=O)COc3ncnc4ccccc34)C(c3ccco3)C2)cc1 (stereo not given) | inactive |
| Cc1ccc(-c2nn(-c3ccccc3)cc2/C=C2\SC(=S)N(CCCCCC(=O)O)C2=O)o1 | 12.6 µM (active) |
| Cc1ccc(OCC(=O)Nc2ccc(Cl)c(-c3nc4ccccc4[nH]3)c2)cc1C | inactive |
| CCN1CCN(CCCNC(=O)c2cnn(-c3ccc(C)cc3C)c2C2CCN(C(=O)OC(C)(C)C)CC2)CC1 | inactive |
| CCOc1cccc(-c2nn3c(-c4ccccn4)nnc3s2)c1 | inactive |
| Cc1ccc(NC(=O)CSc2nc3c(c(=O)[nH]2)CN(Cc2ccc4c(c2)OCO4)CC3)cc1C | inactive |
| C/C(=N/OC(=O)c1c(-c2c(F)cccc2Cl)noc1C)c1cnccn1 | inactive |
| Cc1cc(C)c(NC(=O)Cn2c(SCC(=O)NCc3ccccc3)nc3ccccc32)c(C)c1 | inactive |
| Cc1ccc(NS(=O)(=O)c2ccc3c(c2)n(C)c(=O)c(=O)n3C)c(C)c1 | inactive |
| N#CC1=C(N)Oc2c(ccc3cccnc23)C1c1ccncc1 (stereo not given) | inactive |
| Cc1nnc(SCC2=C(C(=O)O)N3C(=O)C(NC(=O)Cn4nc(C)c(Cl)c4C)C3SC2)s1 (stereo not given) | 10 µM (active) |
| CCOC(=O)C1CCCN(C(=O)Cn2ncc3c(C)n(Cc4ccc(F)cc4)c(C)c3c2=O)C1 (stereo not given) | inactive |
| CCOC(=O)Nc1sc(C(=O)N(C)C)c(C)c1C(=O)OCC | inactive |
| CCS(=O)(=O)N1CCC(n2c(C)nc3cccnc32)CC1 | inactive |
| Cc1cccc(C)c1NC(=O)CSc1nc2c([nH]1)c(=O)n(C)c(=O)n2C | inactive |
| CCOc1ccccc1NC(=O)Cn1nnc(C(=O)Nc2ccc(C)c(C)c2)c1N | inactive |
| CC(C)OCCCNC(=O)CNC(=O)c1cccs1 | inactive |
| C#CC(C)(CC)NC(=O)Cn1nnc(-c2ccc(OCc3c(F)cccc3Cl)cc2)n1 (stereo not given) | inactive |

| Compound | Potency |
| --- | --- |
| CCOCCc1nn2c(=O)cc(COC(=O)CNC(=O)c3ccc(C(C)(C)C)cc3)nc2s1 | inactive |
| NS(=O)(=O)c1cccc(NC(=O)COC(=O)/C=C/c2ccco2)c1 | 6.31 µM (active) |
| CCN(CCCNC(=O)c1cc2c(=O)n(CC)c3ccccc3c2s1)Cc1ccccc1 | inactive |
| Cc1[nH]n(C)c(=O)c1C(=O)c1c(-c2c(Cl)cccc2Cl)noc1C | 25.1 µM (active) |
| Cc1cc(C)c2c(=O)[nH]c(SCC(=O)Nc3ccc(Br)cc3)nc2n1 | inactive |
| CCn1c(=O)c(=O)[nH]c2c(=O)oc3ccc(S(=O)(=O)Nc4ccc(OC)cc4)cc3c21 | 35.5 µM (active) |
| CCCN1C(=O)C(O)(CC(=O)c2ccc(CC)cc2)c2cc(Br)ccc21 (stereo not given) | inactive |
| Cn1nnnc1SCCCNCc1cccc(OCc2ccc(Cl)cc2)c1 | inactive |
| O=C(CSc1nc(=O)[nH]c2c1CCCC2)Nc1cc(C(F)(F)F)ccc1Cl | inactive |
| COc1ccccc1NC(=O)c1cc(C2CC2)nc2c1c(C)nn2-c1ccc(C)cc1 | inactive |
| CCOC(=O)N1CCc2c(sc3c2c(=O)n(-c2ccc(CC)cc2)c(=O)n3C)C1 | inactive |
| CCC(C(=O)Nc1cc(OC)ccc1OC)n1c(=O)c(C(F)(F)F)nc2ccccc21 (stereo not given) | inactive |
| COCCNC(=O)c1ccc2c(c1)N(Cc1cccc(Cl)c1)C(=O)c1ccccc1S2(=O)=O | inactive |
| Cc1cccc(CSc2ccc(-c3cccs3)nn2)c1 | inactive |
| Cc1nn(CC(=O)O)c(=O)c2cc3cc(F)ccc3n12 | inactive |
| CCCCOc1ccc(C(=O)N2CC(=O)Nc3ccc(Br)cc3C2c2ccc(F)cc2)cc1 (stereo not given) | inactive |
| CCN(CC)S(=O)(=O)c1ccc2c(c1)c(=O)c(C(=O)N1CCN(c3cccc(Cl)c3)CC1)cn2C | inactive |
| Cc1occc1C(=O)N1CCCc2ccccc21 | 44.7 µM (active) |
| Cc1ccccc1CNC(=O)CCc1cn(Cc2ccccc2C)c2ccccc12 | inactive |
| O=C(/C=C/NCc1ccc(F)cc1)c1ccccc1 | inactive |
| CCOc1ccc(-n2c(C)nc3c(cnn3-c3ccc(C)cc3)c2=O)cc1 | inactive |
| CCn1c2ccc(F)cc2c2nnc(SCCN3CCOCC3)nc21 | inactive |
| CC(=O)Nc1ccc2nc(SCCOc3cc(C)cc(C)c3)sc2c1 | inactive |
| Cc1cccc(CCNC(=O)c2ccc3c(c2)nc2n3CCC(C)C2)c1 (stereo not given) | inactive |
| CCc1cccc(C)c1NS(=O)(=O)c1ccc(-c2cc(C)no2)s1 | inactive |

| Compound | Potency |
| --- | --- |
| O=c1/c(=C/c2ccc(CNS(=O)(=O)c3ccccc3)o2)sc2n1CCN=2 | 25.1 µM (active) |
| CCc1cc(=O)oc2c(C)c(OCC(=O)NCCN3CCOCC3)ccc12 | inactive |
| COc1ccc(Cn2c(=O)n(-c3ccccc3C)c(=O)c3c4c(sc32)CN(C(C)=O)CC4)cc1 | inactive |
| O=C(CSc1nnc(-c2ccccc2F)o1)Nc1cccc(C(F)(F)F)c1 | inactive |
| COc1ccc(C2CC(c3cccs3)=NN2C(=O)CSc2nncs2)cc1OC (stereo not given) | inactive |
| CCC(C)c1ccc(O)c(/C=N/O)c1 (stereo not given) | inactive |
| CCN1CCN(C(=O)C2CCCN(S(=O)(=O)c3ccc(OC)c(OC)c3)C2)CC1 (stereo not given) | inactive |
| CCOC(=O)C1CCCN(C(=O)c2ccc(-n3ccc4ccccc43)s2)C1 (stereo not given) | inactive |
| COc1cc(OC)c(N(C)C(=O)c2cc3c(=O)oc4ccccc4c3s2)cc1Cl | inactive |
| CCN(CC)c1nn2c(=O)c(C(=O)NCCc3ccccc3)cnc2s1 | inactive |
| Cc1ccc(S(=O)(=O)N2CCN(CC(=O)N/N=C/c3ccc(Br)s3)CC2)cc1 | inactive |
| CCOC(=O)c1cc(C)nc(S(C)(=O)=O)c1C#N | 35.5 µM (active) |
| CC(=O)c1nn(-c2ccc(OC(F)(F)F)cc2)nc1Nc1ccccc1 | inactive |
| Cc1cc(C)c(S(=O)(=O)n2cc(C(C)C(N)C(=O)O)c3ccccc32)c(C)c1 (stereo not given) | 10 µM (active) |
| COc1ccc(N(C)C(=O)CCS(=O)(=O)c2cccc3nsnc23)cc1 | inactive |
| CNc1nnc(-c2ccco2)s1 | inactive |
| CN(C(=O)CSc1nnc(NC(=O)Nc2ccccc2)s1)c1ccccc1 | inactive |
| CCN1CCC(N(Cc2ccc(F)cc2)C(=O)Nc2cc(C)ccc2C)CC1 | inactive |
| CCN(CC)c1ccc(C2C(C(N)=O)=C(C)Nc3nc(SCc4ccccc4)nn32)cc1 (stereo not given) | inactive |
| COc1cccc(N2C(=O)CC(N3CCN(S(=O)(=O)c4ccccc4)CC3)C2=O)c1 (stereo not given) | 39.8 µM (active) |
| N=C1C(c2nc3ccccc3[nH]2)=C(O)CN1NC(=O)c1c[nH]c2ccccc12 | inactive |
| Cc1ccc(-n2ncc3c(NCCCn4ccnc4)ncnc32)cc1Cl | inactive |
| O=C(Cn1ncc2c3ccccc3n(Cc3ccccc3)c2c1=O)NC1CCCCCC1 | inactive |
| COC(=O)c1ccc(NC(=O)c2cccc3c2C(=O)N(C2CCCCC2)C3)cc1 | inactive |
| O=C(CCCCn1c(=O)c2ccccc2n(CC(=O)Nc2cccc(C(F)(F)F)c2)c1=O)NCc1ccc2c(c1)OCO2 | inactive |
